Source: PubChem BioAssay AID720517 (National Center for Advancing Translational Sciences (NCATS), 2013)
Results filed as inconclusive are left out. A number with no mark means an inactive call. The call rests on the fitted dose curve; in most records, active means well fitted activation curve with a large enough effect; inconclusive means small, poorly fitted or top-dose-only effect; inactive means flat fitted curve, though single readings scatter.

experiment: qHTS for Inhibitors of Cell Surface uPA Generation: FP59 Counterscreen for Cherry-picked Compounds; details: FP59 anthrax toxin cytotoxicity counterscreen, cells; series mostly up to 115 µM; activity (protection from FP59): at the top concentration; further: 0% is about no effect

First: CCC1=NN(C(=O)C(=O)Nc2ccc(OC)cc2)C(O)(C(F)(F)F)C1 (stereo not given)
Second: Cc1noc(C)c1COc1ccc(C(=O)O)cc1
The “activity (protection from FP59)” value of the first is lower: -1.44% for the first, -1.37% for the second.

COCCCN1CC23C=CC(O2)C(C(=O)O)C3C1=O (stereo not given) and CCOC(=O)C1(CCOc2ccccc2)CCN(Cc2ccc(O)c(OC)c2)CC1 are the same in “activity (protection from FP59)” value: -1.37% for the first, -1.37% for the second.

Going from CCCCNc1c(-c2ccc(-c3cccc(Cl)c3)cc2)nc2ccccn12 to O=c1[nH]c(SCc2cccc(Cl)c2)nc2ccccc12, the “activity (protection from FP59)” value rises from -1.44% to -1.21%.

Going from CN(CCC#N)C(=S)Nc1ccc(Oc2ccccc2)cc1 to O=C(CNS(=O)(=O)c1ccc(F)cc1)Nc1ccccc1, the “activity (protection from FP59)” value falls from -1.09% to -1.19%.

First: Cc1[nH]c(=O)[nH]c(=O)c1S(=O)(=O)N1CCCc2ccccc21
Second: CCOC(=O)C1CCN(S(=O)(=O)c2c[nH]c(=O)[nH]c2=O)CC1
The “activity (protection from FP59)” value of the first is lower: -1.55% for the first, -0.73% for the second.

Going from CCCCN(CC)CCNC(=O)c1cc2cc3ccc(Cl)cc3nc2o1 to O=C(NCCN1CCOCC1)c1ccc2c(c1)N(Cc1ccc(Cl)cc1)CCS2, the “activity (protection from FP59)” value rises from -1.38% to -1.33%.

First: O=C(CCN1CCN(c2ccccc2F)CC1)Nc1ccc(F)cc1
Second: COc1ccccc1C(=O)NCCC(=O)NCC(c1ccc(F)cc1)N1CCOCC1 (stereo not given)
The “activity (protection from FP59)” value of the first is lower: -1.42% for the first, -1.32% for the second.

First: COc1ccc([C@H]2CC(=O)C=C(c3ccc(CNC(=O)OC(C)(C)C)cc3)C2)cc1
Second: Cc1oc(-c2ccccc2F)nc1CS(=O)CC(=O)NCc1ccc(F)cc1 (stereo not given)
The “activity (protection from FP59)” value of the first is higher: 3.35% for the first, -1.16% for the second.

First: O=C(O)c1ccc(-n2nnnc2SCc2cccc(Br)c2)cc1
Second: O=C(c1ccc(NC(=S)NCc2ccc(Cl)cc2)cc1)N1CCCCC1
The “activity (protection from FP59)” value of the first is lower: -1.51% for the first, -0.935% for the second.

Compared with COc1ccccc1NC(=O)COc1ccc(C(=O)NCc2ccccc2)cc1OC, COc1cc(NS(=O)(=O)c2ccc(NC(=S)NC(=O)COc3ccccc3OC)cc2)nc(OC)n1 is lower in “activity (protection from FP59)” value: 0.667% for the first, 0.183% for the second.

Compared with Cc1ccc(CN2CCN(Cc3cc4ccccc4o3)CC2CCO)cc1 (stereo not given), Cc1ccc(Cl)cc1NC(=O)c1ccccc1OCC(=O)N1CCOCC1 is lower in “activity (protection from FP59)” value: -0.771% for the first, -0.889% for the second.

First: C/C(=N\NC(=S)NC(C)C)c1ccc(Cl)s1
Second: CC(C)NC(=O)CN1CCC(c2nc3ccccc3[nH]2)CC1
The “activity (protection from FP59)” value of the first is higher: 0.058% for the first, -1.44% for the second.

First: O=C(Nc1ccc(S(=O)(=O)N2CCOCC2)cc1)c1cc(-c2ccccc2O)n[nH]1
Second: O=C(/C=C/c1cccc(F)c1)Nc1cc(S(=O)(=O)N2CCOCC2)ccc1Cl
The “activity (protection from FP59)” value of the first is lower: -1.42% for the first, -0.397% for the second.

Compared with CCOc1cc(C(=O)OCC(=O)c2cc(C)n(CC3CCCO3)c2C)ccc1OCC(=O)N1CCOCC1 (stereo not given), COc1ccc(N2CCN(C(=O)COc3ccc4c(C)c(C)c(=O)oc4c3C)CC2)cc1 is lower in “activity (protection from FP59)” value: -1.32% for the first, -1.36% for the second.

Compared with O=C(COC(=O)c1cc([N+](=O)[O-])ccc1NCCO)NCc1cccs1, Cc1cc(COc2ccccc2)oc1C(=O)O is lower in “activity (protection from FP59)” value: -1.43% for the first, -1.48% for the second.

Compared with CCC(C)C(NC(=O)c1ccccc1)C(=O)Nc1ccc(S(=O)(=O)Nc2cc(C)nc(C)n2)cc1 (stereo not given), Cc1ccc(C(=O)NC(=S)Nc2ccc3[nH]c(=O)[nH]c3c2)c(C)c1 is lower in “activity (protection from FP59)” value: -1.41% for the first, -1.44% for the second.

First: Cc1ccn(CCC(=O)N2CCc3ccccc32)n1
Second: COC(=O)c1ccccc1NC(=O)Nc1nnc(N2CCCCC2C)s1 (stereo not given)
The “activity (protection from FP59)” value of the first is lower: -1.44% for the first, 12.4% for the second.

Going from O=C(NCCc1ccccc1)C1CCC(=O)N(Cc2cccc(C(F)(F)F)c2)C1 (stereo not given) to N#Cc1cccc(NC(=O)Cn2cnc(S(=O)(=O)N3CCOCC3)c2)c1, the “activity (protection from FP59)” value rises from -1.38% to -1.37%.

Going from CCSC1=NCCN1S(=O)(=O)c1ccc(Cl)cc1 to COc1ccc(NS(=O)(=O)c2cc3c(cc2C)NC(=O)CO3)c(OC)c1, the “activity (protection from FP59)” value rises from -1.47% to -1.42%.

Compared with COc1ccc(C)cc1NC(=O)NNC(=O)C1CCC(C(C)(C)C)CC1 (stereo not given), CCOC(=O)Oc1c(OC)cc(C(=O)O[C@@H]2C[C@@H]3CN4CCc5c([nH]c6cc(OC)ccc56)[C@H]4C[C@@H]3[C@H](C(=O)OC)[C@H]2OC)cc1OC is lower in “activity (protection from FP59)” value: 3.33% for the first, 2.97% for the second.
